Source: PubChem BioAssay (NCATS)
Inconclusive results are not listed. Activity calls are given as the source filed them. Calls follow the shape of the dose curve; as a rule, active = well fitted curve in the direction sought with a large enough effect; inconclusive = small, poorly fitted or top-dose-only effect, or another doubt; inactive = no such curve, though single readings can be large; an effect the other way counts as inactive or inconclusive.

Tests used:
MCC-13 = assay: qHTS assay to identify novel small-molecules to repurpose for Merkel cell carcinoma treatment (AID 1296009); conditions: MCC and control cell lines, CellTiter-Glo viability, 72 h; series mostly up to 46 µM; also: nearly all actives have a fitted effect of over 60% in size
In short: (§1)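 72 hr, 37 degree celsius; NPC 8-pt / MIPE 11-pt dose response; compound pinned in DMSO; CellTiter-Glo, 10 min RT, luminescence; normalized to no-cell and DMSO controls.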

MCC-26 = assay: as above; conditions: MCC and control cell lines, CellTiter-Glo viability, 72 h; series mostly up to 46 µM
In short: as §1

MKL-1 = assay: as above; conditions: MCC and control cell lines, CellTiter-Glo viability, 72 h; series mostly up to 46 µM
In short: as §1

MKL-2 = assay: as above; conditions: MCC and control cell lines, CellTiter-Glo viability, 72 h; series mostly up to 46 µM
In short: as §1

UISO = assay: as above; conditions: MCC and control cell lines, CellTiter-Glo viability, 72 h; series mostly up to 46 µM
In short: as §1

WaGa = assay: as above; conditions: MCC and control cell lines, CellTiter-Glo viability, 72 h; series mostly up to 46 µM
In short: as §1

C33A = assay: Primary qHTS to identify gynecologic anti-cancer compounds using libraries of approved drugs and bioactive compounds (AID 1345084); conditions: Gynecologic cancer cell panel viability, ATPlite luminescence, 48 h; series mostly up to 57.5 µM; also: nearly all actives have a fitted effect of over 55% in size
In short: (§2)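 Cells, 1,000 per well, were allowed to settle for 16 h at 37 C before compound addition. Five concentrations were tested for 48 h, and viability was read by ATPlite luminescence after 15 min at room temperature.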

CAOV3 = assay: as above; conditions: Gynecologic cancer cell panel viability, ATPlite luminescence, 48 h; series mostly up to 57.5 µM
In short: as §2

CASKI = assay: as above; conditions: Gynecologic cancer cell panel viability, ATPlite luminescence, 48 h; series mostly up to 57.5 µM
In short: as §2

NIH3T3 = assay: qHTS assay to identify novel small-molecules to repurpose for Merkel cell carcinoma treatment (AID 1296009); conditions: MCC and control cell lines, CellTiter-Glo viability, 72 h; at 44.8 µM (top of the series); also: nearly all actives have a fitted effect of over 60% in size
In short: as §1

Measured: Potency

Cc1ccc(-c2ncc(Cl)cc2-c2ccc(S(C)(=O)=O)cc2)cn1
inactive: MCC-13 | MCC-26 | MKL-1 | MKL-2 | UISO | WaGa | C33A | CAOV3 | CASKI

Nc1ccc(S(=O)(=O)Nc2cnc3ccccc3n2)cc1
inactive: MCC-13 | MCC-26 | MKL-1 | MKL-2 | NIH3T3 | UISO | WaGa | C33A | CAOV3 | CASKI

CCN(CC)CCOC(=O)C(Cc1cccc2ccccc12)CC1CCCO1 (stereo not drawn)
inactive: MCC-13 | MCC-26 | MKL-1 | MKL-2 | UISO | WaGa | C33A | CAOV3

COc1ccc2c(c1)c1c3n2CCN(C)C3=NCC1
inactive: MCC-13 | MCC-26 | MKL-1 | MKL-2 | UISO | WaGa | C33A | CAOV3 | CASKI

CCCCOC(=O)CC(CC(=O)OCCCC)(OC(C)=O)C(=O)OCCCC
inactive: MCC-13 | MCC-26 | MKL-1 | MKL-2 | UISO | WaGa | C33A | CAOV3 | CASKI

Oc1ccccc1C=NCc1ccccc1
inactive: MCC-13 | MCC-26 | MKL-1 | MKL-2 | NIH3T3 | UISO | WaGa | C33A | CAOV3 | CASKI

CC(C)(C)NC[C@H](O)COc1nsnc1N1CCOCC1
inactive: MCC-13 | MCC-26 | MKL-1 | MKL-2 | UISO | WaGa | C33A | CAOV3 | CASKI

CCOc1cc(OCC)c(C(=O)CCC(=O)O)cc1OCC
inactive: MCC-13 | MCC-26 | MKL-1 | MKL-2 | NIH3T3 | UISO | WaGa | C33A | CAOV3 | CASKI

NCc1ccccc1Sc1ccccc1CO
inactive: MCC-13 | MCC-26 | MKL-1 | MKL-2 | NIH3T3 | UISO | C33A | CAOV3 | CASKI

CC(C)=CCOc1ccc(/C=C/C(=O)c2ccc(OCC=C(C)C)cc2OCC(=O)O)cc1
inactive: MCC-13 | MCC-26 | MKL-1 | MKL-2 | NIH3T3 | WaGa | C33A | CAOV3 | CASKI

COc1cc(C(=O)NCc2ccc(OCCN(C)C)cc2)cc(OC)c1OC
inactive: MCC-13 | MCC-26 | MKL-1 | MKL-2 | UISO | WaGa | C33A | CAOV3 | CASKI

NS(=O)(=O)Cc1noc2ccccc12
inactive: MCC-13 | MCC-26 | MKL-1 | MKL-2 | UISO | WaGa | C33A | CAOV3 | CASKI

COc1cc([C@H]2Oc3cc([C@H]4Oc5cc(O)cc(O)c5C(=O)[C@@H]4O)ccc3O[C@@H]2CO)ccc1O
inactive: MCC-13 | MCC-26 | MKL-1 | MKL-2 | UISO | WaGa | C33A | CAOV3 | CASKI

CCN1CCCC(OC(=O)C(c2ccccc2)c2ccccc2)C1 (stereo not drawn)
inactive: MCC-13 | MCC-26 | MKL-1 | MKL-2 | UISO | WaGa | C33A | CAOV3 | CASKI

CCN1CCN(C(=O)N[C@@H](C(=O)N[C@@H]2C(=O)N3C(C(=O)O)=C(CSc4nnnn4C)CS[C@H]23)c2ccc(O)cc2)C(=O)C1=O
inactive: MCC-13 | MCC-26 | MKL-1 | MKL-2 | UISO | WaGa | C33A | CAOV3 | CASKI

CC(C)Nc1cccnc1N1CCN(C(=O)c2cc3cc(NS(C)(=O)=O)ccc3[nH]2)CC1
inactive: MCC-13 | MCC-26 | MKL-1 | MKL-2 | UISO | WaGa | C33A | CAOV3 | CASKI

CCNC(=O)NCc1cccc(Cl)c1
inactive: MCC-13 | MCC-26 | MKL-1 | MKL-2 | UISO | WaGa | C33A | CAOV3 | CASKI

CCC1Nc2cc(Cl)c(S(N)(=O)=O)cc2S(=O)(=O)N1 (stereo not drawn)
inactive: MCC-13 | MCC-26 | MKL-1 | MKL-2 | UISO | WaGa | C33A | CAOV3 | CASKI

CCCCCCCCCCC[C@@H](C[C@@H]1OC(=O)[C@H]1CCCCCC)OC(=O)[C@H](CC(C)C)NC=O
inactive: MCC-13 | MCC-26 | MKL-1 | MKL-2 | UISO | WaGa | C33A | CAOV3 | CASKI

O=C(Nc1ccc([N+](=O)[O-])cc1)Nc1ccc([N+](=O)[O-])cc1
inactive: MCC-13 | MCC-26 | MKL-1 | MKL-2 | UISO | WaGa | C33A | CAOV3 | CASKI

NS(=O)(=O)c1cc2c(cc1Cl)NC(CC1CCCC1)NS2(=O)=O (stereo not drawn)
inactive: MCC-13 | MCC-26 | MKL-1 | MKL-2 | UISO | WaGa | C33A | CAOV3 | CASKI

C[C@@H](O)[C@H]1C(=O)N2C(C(=O)O)=C(S[C@@H]3CN[C@H](CNS(N)(=O)=O)C3)[C@H](C)[C@H]12
inactive: MCC-13 | MCC-26 | MKL-1 | MKL-2 | UISO | WaGa | C33A | CAOV3 | CASKI

COP(=O)(OC)OC(c1ccc(Cl)cc1)P(=O)(OC)OC (stereo not drawn)
inactive: MCC-13 | MCC-26 | MKL-1 | MKL-2 | UISO | WaGa | C33A | CAOV3 | CASKI

CC(=O)NO
inactive: MCC-13 | MCC-26 | MKL-1 | MKL-2 | UISO | WaGa | C33A | CAOV3 | CASKI
